Data from the supplement of paper PMC8253809.

Experiments:
Assay in all cases: growth inhibition (% activity, log2 RLU normalised to DMSO / staurosporine); higher = more growth inhibition
Conditions in all cases: 33 µM
DIPGX29 = test system: DIPGX29 (H3.3 K27M diffuse intrinsic pontine glioma line)
How it was run: (§1)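 Approved drugs were tested in triplicate at a single final concentration of about 33 μM for 7 days at 37 °C, 5% CO2, on pHGG cell lines and H9-derived neural stem cells. Readout was CellTiter-Glo luminescence, log2-transformed and scaled per plate to % activity between solvent and positive control wells. The median over replicates gives the growth-inhibition value.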

DIPGX37 = test system: DIPGX37 (H3.3 K27M diffuse intrinsic pontine glioma line)
How it was run: as §1

DIPGX7 = test system: DIPGX7 (H3.3 K27M diffuse intrinsic pontine glioma line)
How it was run: as §1

DIPGX9 = test system: DIPGX9 (diffuse intrinsic pontine glioma line)
How it was run: as §1

HGGX39 = test system: HGGX39 (paediatric high-grade glioma line)
How it was run: as §1

HGGX6 = test system: HGGX6 (H3.3 G34R paediatric high-grade glioma line)
How it was run: as §1

HNSC = test system: HNSC
How it was run: as §1

SUDIPGIV = test system: SUDIPGIV (diffuse intrinsic pontine glioma line)
How it was run: as §1

SUDIPGVI = test system: SUDIPGVI (diffuse intrinsic pontine glioma line)
How it was run: as §1

SUDIPGXIII = test system: SUDIPGXIII (diffuse intrinsic pontine glioma line)
How it was run: as §1

| Structure (SMILES) | growth inhibition (DIPGX29) [%] | growth inhibition (DIPGX37) [%] | growth inhibition (DIPGX7) [%] | growth inhibition (DIPGX9) [%] | growth inhibition (HGGX39) [%] | growth inhibition (HGGX6) [%] | growth inhibition (HNSC) [%] | growth inhibition (SUDIPGIV) [%] | growth inhibition (SUDIPGVI) [%] | growth inhibition (SUDIPGXIII) [%] |
| --- | --- | --- | --- | --- | --- | --- | --- | --- | --- | --- |
| CCCC(=O)[O-].[Na+] | -1.17 | -2.44 | -0.966 | 0.792 | 0.723 | 0.649 | -2.84 | -1.12 | 0.269 | 0.879 |
| CS(=O)(=O)OCCCCOS(C)(=O)=O | 1.61 | 2.89 | 1.75 | 1.86 | 3.01 | 2.25 | -0.43 | 0.215 | 0.662 | 0.839 |
| CNC(=O)c1cc(Oc2ccc(NC(=O)Nc3ccc(Cl)c(C(F)(F)F)c3)cc2)ccn1 | 35.1 | 67.2 | 28.2 | 25.6 | 50.7 | 32 | 76.1 | 41.2 | 60.7 | 69.3 |
| CCOc1nc2cccc(C(=O)OCc3oc(=O)oc3C)c2n1Cc1ccc(-c2ccccc2-c2noc(=O)[nH]2)cc1 | 0.179 | -1.86 | 1.02 | 0.141 | 0.998 | -2.04 | 16.6 | -1.36 | -4.87 | -1.75 |
| CCn1nc(C(=O)O)c(=O)c2cc3c(cc21)OCO3 | 0.16 | 0.624 | -0.169 | -0.854 | 0.711 | 1.66 | 0.841 | -0.519 | -0.803 | 0.089 |
| CC1=C(C(=O)OC(C)C)C(c2cccc([N+](=O)[O-])c2)C(C(=O)OC2CN(C(c3ccccc3)c3ccccc3)C2)=C(N)N1 (stereo not given) | 9.28 | 5.94 | 22.2 | 3.53 | 13.3 | 15.6 | 58 | 14.3 | 27.2 | 11.7 |
| OCCOCCN1CCN(C(c2ccccc2)c2ccc(Cl)cc2)CC1 (stereo not given) | 3.87 | 0.602 | 4.59 | 0.403 | 2.86 | 3.73 | 4.05 | 1.02 | -1.15 | 1.1 |
| NC(=O)c1cccnc1 | -0.689 | -1.05 | -0.0852 | 0.951 | 0.786 | 0.835 | 0.303 | -0.404 | -0.906 | 0.194 |
| CCCSc1nc(N[C@@H]2C[C@H]2c2ccc(F)c(F)c2)c2nnn([C@@H]3C[C@H](OCCO)[C@@H](O)[C@H]3O)c2n1 | 2.23 | 3.23 | 4.99 | 1.97 | 5.25 | 1.74 | 20.6 | 3.4 | 3.52 | 0.841 |
| COC(=O)C1=CO[C@@H](O)[C@@H]2C(CO)=CC[C@H]12 | -0.243 | 2.53 | -0.199 | 2.66 | -0.158 | 2.23 | -1.1 | -0.3 | -0.83 | 1.32 |
